From PubChem
Rows were chosen to be rich in hits. Some 2.4% of all compounds tested hit in one or more screens of this group.
D2 ag-1 – agonists of human D2 dopamine receptor; 0.53% of 340,000 active; P14416; activation, % at 2 µM; HEK293 T-REx D2 cells, calcium flux agonist mode;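 active = activation over 3 SD above normal in the single-dose calcium agonist read, cut at about 30% in these data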; note: 0% is about no effect
Target sequence (P14416 whole entry, looked up): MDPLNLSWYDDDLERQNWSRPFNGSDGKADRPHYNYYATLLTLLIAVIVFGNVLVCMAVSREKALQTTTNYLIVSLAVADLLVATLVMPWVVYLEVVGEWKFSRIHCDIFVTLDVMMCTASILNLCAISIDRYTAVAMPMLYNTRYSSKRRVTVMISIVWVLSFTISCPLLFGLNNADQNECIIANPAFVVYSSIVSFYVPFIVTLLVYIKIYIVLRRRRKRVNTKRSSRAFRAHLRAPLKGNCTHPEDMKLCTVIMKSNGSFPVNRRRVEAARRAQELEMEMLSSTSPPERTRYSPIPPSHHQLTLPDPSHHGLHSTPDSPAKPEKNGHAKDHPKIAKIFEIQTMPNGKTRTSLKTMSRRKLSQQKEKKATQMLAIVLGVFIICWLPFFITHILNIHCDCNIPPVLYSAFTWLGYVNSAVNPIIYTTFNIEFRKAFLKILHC
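Tetracycline-induced HEK293 Trex cells with D2 receptor force-coupled to calcium signaling, plated overnight at 30 C and loaded with no-wash calcium dye. Calcium flux read kinetically for 180 s after compound addition; responses flag agonists.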
D2 antag – antagonizes the human D2 dopamine receptor; HEK293 TREx D2 cells, calcium flux, dopamine EC80; 2% of 340,000 active; AID 485344; inhibition, % at 10 µM; in the data active = inhibition above about 30%; inactive = below that, where a call was filed; note: 0% is about no effect
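Tetracycline-induced HEK293 TREx cells expressing D2 receptor forced-coupled to calcium signalling, loaded with no-wash calcium dye. Compounds added and calcium flux read 180 s, then dopamine added at EC80 and read a further 180 s.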
D2 PAM-1 – positively modulates the human D2 dopamine receptor allosterically; 0.34% of 340,000 active; potentiation, % at 10 µM; HEK293 T-REx D2, calcium flux, EC20 dopamine potentiation; P14416;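 active = potentiation over 3 SD above the plate norm, cut at about 30% in these data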; note: 0% is about no effect
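Cells plated with tetracycline inducer and held overnight at 30 C; calcium dye loaded 30–90 min at room temperature; baseline taken, compound added and read 180 s; EC20 dopamine then added and read 180 s.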
D2 ag-2 – activates the human D2 dopamine receptor; P14416; DiscoveRx PathHunter D2 beta-arrestin, luminescence, 90 min; 100% = 57 uM dopamine signal; activation, % (test concentration not listed); 0.084% of 360,000 active; AID 624465; in the data active = activation above about 40%
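DiscoveRx PathHunter D2 beta-arrestin cells (2,100/well) attached overnight, then compound-stimulated 90 min at 37 C in HBSS/10 mM HEPES/0.1% Tween-20 buffer; beta-galactosidase complementation read by luminescence after 1 h at ambient temperature. Dopamine 57 uM final (EC100) as control.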
D2 PAM-2 – potentiates the human D2 dopamine receptor allosterically; 0.23% of 360,000 active; DiscoveRx D2 beta-arrestin cells, luminescence, 90 min; 100% = 57 uM dopamine signal; potentiation, % (test concentration not listed); P14416; AID 624464; in the data active = potentiation above about 50%
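PathHunter D2 cells, attached overnight at 37 deg C, received compound in DMSO plus dopamine at EC20 (50 nM final) for 90 min at 37 deg C. Beta-arrestin recruitment was read as luminescence after 1 h with detection reagent at ambient temperature.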
Numbers without * were called inactive; . = not tested or not shown.

SMILES	D2 ag-1	D2 antag	D2 PAM-1	D2 ag-2	D2 PAM-2
CN(C)/C=N/c1ncc(C(=O)c2ccc(Cl)cc2)s1	1	57*	-11	0	-16
CCc1noc(-c2ccc(N3CCC(C)CC3)c([N+](=O)[O-])c2)n1	4	.	3	.	.
COc1ccccc1N=c1oc2cc(O)ccc2cc1C(=O)NCC1CCCO1 (stereo unspecified)	1	36*	2	-6	-14
C=CCc1cccc(/C=N/NC(=O)C[n+]2ccccc2)c1O	0	53*	-20	10	-12
c1ccc2c(c1)ncn2CCn1cnc2ccccc21	-1	-16	-3	-4	-12
COc1cc(CN2CCCCCC2)cc(OC)c1	0	-7	-8	-2	-13
COc1ccccc1CNC(=O)CCC1N=C2c3ccccc3N=C(SCC(N)=O)N2C1=O (stereo unspecified)	1	.	1	.	.
O=C(Nc1cccc(F)c1)c1ccc(-c2ccccc2C(F)(F)F)o1	2	-32	-3	.	.
COc1cccc(CN2CCc3ccc(NC(=O)CCc4ccc(C)cc4)cc3C2)c1O	0	31*	-20	-7	-41
CC(=O)c1ccc(OC(=O)COc2ccccc2Cl)cc1	1	48*	-4	-4	-2
O=C(Nc1ccc(N2CCCCC2)cc1)c1cccnc1	0	34*	-8	3	12
Cc1nnc(Sc2nc3c(c(=O)[nH]c(=O)n3C)n2CCc2ccccc2)s1	-1	50*	2	5	-1
Cc1ccc(OC(C)C(=O)Nc2nonc2-c2ccc(Br)cc2)cc1C (stereo unspecified)	1	.	7	.	.
O=C(O)c1ccccc1SCc1nc2ccccn2c1Br	0	51*	0	-6	-10
Cc1ccc(C(=O)Nc2cccc(C(=O)N/N=C/c3ccc(F)cc3)c2)cc1	-2	31*	-24	2	-15
Cc1ccc(CNC(=O)c2nnn(-c3cccc(C)c3)c2N)cc1	.	.	.	-2	-7
CC(C)(C)CC(=O)Nc1nnc(SCC(=O)N2CCCCC2)s1	0	-7	32*	-3	2
COc1cccc(/C=C/c2nc(C#N)c(N3CCC(C(N)=O)CC3)o2)c1	0	.	1	.	.
Cc1ccc(Cl)cc1NC(=O)COC(=O)c1ccc(N2CCCC2)c([N+](=O)[O-])c1	0	57*	-9	.	.
CCOC(=O)C1(Cc2ccccc2C(F)(F)F)CCN(C2CCSC2)CC1 (stereo unspecified)	1	50*	-24	-1	-14
CC1CN(S(=O)(=O)c2ccc(F)cc2)CN1C(=O)N1CCOCC1 (stereo unspecified)	-1	4	-9	-4	-8
COc1ccc2oc(C(=O)OCC(=O)N3CCCCC3)c(C)c2c1	-1	31*	-1	-4	0
O=S(=O)(NCCS(=O)(=O)N1CCN(c2ccccc2F)CC1)c1ccc(Cl)cc1	1	.	-7	.	.
O=C(Cn1ncc2c(=O)oc3ccccc3c21)NCCN1CCN(c2ccccc2F)CC1	37*	-17	-25	-2	-6
CCc1ccc(C(=O)N/N=C/c2ccc(Cl)cc2Cl)nc1	1	73*	-18	.	.
SMILES	D2 ag-1	D2 antag	D2 PAM-1	D2 ag-2	D2 PAM-2
CCc1ccc(S(=O)(=O)Nc2ccc3c(c2)n(C)c(=O)c(=O)n3C)cc1	0	.	-11	.	.
COc1ccc(NC(=O)c2ccccc2N(Cc2ccccc2)S(C)(=O)=O)cc1OC	0	-5	37*	2	-2
CC(CNC(=O)c1ccc2c(c1)nc1n2CCCCC1)c1ccccc1 (stereo unspecified)	0	.	-5	.	.
CN(C)S(=O)(=O)c1cccc(C(=O)NCc2ccco2)c1	0	-15	3	0	-15
Cc1ccc(-n2cnc3cc(C(=O)NC4CCCCCC4)ccc32)c(C)c1	0	.	-19	.	.
COc1ccccc1-c1nc2c(c(SCC(=O)Nc3ccc(C)c(C)c3)n1)Cc1c(CO)cnc(C)c1O2	1	.	-5	.	.
O=C(Nc1cccc(C(=O)OCc2cc(=O)n3c4c(sc3n2)CCCC4)c1)c1cccc(F)c1	.	.	5	.	.
Cc1nn(-c2ccc(Cl)cc2)c(N)c1C(O)(CSc1nccn1C)C(F)(F)F (stereo unspecified)	1	9	6	1	-4
COc1ccc(C2N(C(=O)N(C)C)CCN2S(=O)(=O)c2ccc(OC)cc2)cc1 (stereo unspecified)	0	37*	22	-2	-5
O=C(CSc1nc2c(c(=O)[nH]1)CCCC2)Nc1ccccc1C(F)(F)F	2	.	.	.	.
O=C(CCN1C(=O)CSc2ccccc21)Nc1ccc(C(F)(F)F)cc1	1	88*	-14	3	-6
O=[N+]([O-])c1ncccc1OCc1ccccc1Br	-1	34*	-11	-4	-5
CCN(C(=O)COC(=O)c1c(-c2ccccc2)noc1C)c1c(N)n(Cc2ccccc2)c(=O)[nH]c1=O	.	.	.	1	-8
Oc1ccc(Cl)cc1C=Nc1ccccc1Br	1	18	1	-4	-5
COc1ccc2c(C)cc(SCc3c(C)noc3C)nc2c1	1	31*	-5	1	-1
COc1ccccc1NC(=S)NNC(=O)c1nn(C)c(C)c1Cl	0	82*	-20	-4	-16
COCC1CCN(Cc2cn(-c3ccccc3F)nc2-c2cc(C)sc2C)CC1	-1	73*	-17	-7	-10
COc1ccc([N+](=O)[O-])cc1NC(=O)Cn1ccsc1=N	1	31*	-19	4	-44
COc1ccc(Nc2nc(N)nc(CSc3nnc(N)s3)n2)cc1	-1	38*	-7	1	-5
CC(=O)n1c2ccccc2c2nc(NC(C)C)sc21	0	-1	19	-5	67*
CCC1CN(C(=O)N2CCC(C(=O)N3CCN(c4ccccc4F)CC3)CC2)c2ccccc2O1 (stereo unspecified)	-2	.	0	.	.
c1ccc(-c2noc(CN3CCc4sccc4C3)n2)cc1	0	35*	3	2	10
CCOc1ccc(-n2c(Cc3cc(=O)[nH]c(=O)[nH]3)nnc2SCC)cc1	0	40*	-2	-4	-11
CC(C)c1ccc(NS(=O)(=O)c2ccc3[nH]c(=O)ccc3c2)cc1	1	.	-8	.	.
Cc1cc(C)n(-c2ccc(C(=O)OCC(=O)N(CC(C)C)C3CCS(=O)(=O)C3)cc2)n1 (stereo unspecified)	-1	51*	-2	-1	5
